Screening data as filed in PubChem BioAssay.
Vif imaging = HIV Vif inhibition; hit rate 0.35% among 340,000; AID 602346; inhibition, % at 7.49 µM; HEK293T cells, Vif self-association by quenched fluorescence, imaging, 24 h; in the data active means inhibition above about 50%, passing the limit was not always enough; inconclusive means no clear call, values can overlap the other calls; inactive means below about 31%
RAD54 inh = RAD54 (human) branch migration inhibition. inhibition, % at 10.4 µM. hit rate 0.14% among 360,000. RAD54 Holliday junction branch migration, FAM/BHQ fluorescence. AID 602329;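 active means mean normalized replicate activity at least 40 and at least half of replicates scoring 40 or more; inconclusive means only one of the two criteria met; inactive means mean below 40 and under half of replicates reaching 40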;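 further: 0% = median of neutral control wells and 100% = median of positive control wells; inhibitors cause a drop in the FAM fluorescence signal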
ABCB6 inh MLPCN = blocks the human ABCB6 transporter | fluorescence ratio to DMSO, % at 10 µM | hit rate 0.19% among 360,000 | Q9NP58 | K562-ABCB6 porphyrin accumulation, flow cytometry, 1 h; hits give low values;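 active means fluorescence ratio to DMSO below 75%, the collection mean minus 3 SD; inconclusive means too few cells collected in the well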;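 further: signal is porphyrin accumulated inside mitochondria; 100% equals median channel fluorescence of DMSO control wells; lower ratio means ABCB6 inhibition with less porphyrin fluorescence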
Target sequence (Q9NP58 whole entry, looked up): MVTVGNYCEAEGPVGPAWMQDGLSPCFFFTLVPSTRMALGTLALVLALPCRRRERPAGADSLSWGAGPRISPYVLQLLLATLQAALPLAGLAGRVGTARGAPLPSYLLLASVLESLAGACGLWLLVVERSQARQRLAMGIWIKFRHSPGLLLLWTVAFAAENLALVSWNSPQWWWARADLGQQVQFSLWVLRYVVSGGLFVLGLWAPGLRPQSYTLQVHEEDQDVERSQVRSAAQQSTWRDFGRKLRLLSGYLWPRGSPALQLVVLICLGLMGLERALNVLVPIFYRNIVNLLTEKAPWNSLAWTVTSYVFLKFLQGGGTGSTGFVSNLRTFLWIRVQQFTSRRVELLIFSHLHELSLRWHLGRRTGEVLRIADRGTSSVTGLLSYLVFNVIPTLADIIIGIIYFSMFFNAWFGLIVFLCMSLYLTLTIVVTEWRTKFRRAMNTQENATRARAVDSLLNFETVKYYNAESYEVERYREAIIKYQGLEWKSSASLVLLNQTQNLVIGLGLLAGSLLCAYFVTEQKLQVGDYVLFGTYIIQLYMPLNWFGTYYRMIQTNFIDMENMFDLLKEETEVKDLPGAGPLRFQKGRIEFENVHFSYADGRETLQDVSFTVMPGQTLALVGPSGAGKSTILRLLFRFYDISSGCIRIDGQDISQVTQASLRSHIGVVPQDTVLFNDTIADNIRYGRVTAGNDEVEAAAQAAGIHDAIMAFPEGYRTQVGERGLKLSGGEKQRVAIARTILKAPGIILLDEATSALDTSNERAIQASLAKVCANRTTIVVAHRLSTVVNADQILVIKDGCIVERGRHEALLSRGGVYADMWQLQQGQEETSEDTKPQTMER
Myeloid diff MLP = myeloid differentiation induction; ER-HoxA9 myeloid progenitors, lysozyme-GFP differentiation, flow cytometry; hit rate 1% among 360,000; calls only at 10 µM; AID 624256;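 active means normalized GFP-positive differentiation at or above the plate's own cutoff, the solvent-only control mean plus 3 SD; inconclusive means no clear call, values can overlap the other calls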;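 further: cells exposed to compound for four days before flow analysis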
Glyco luc inh = blocks N-linked glycosylation in D54 reporter cells; D54 ERlucT glycosylation luciferase reporter, 24 h; percent of 100 nM tunicamycin response; reporter increase, % at 12.5 µM; hit rate 0.23% among 360,000; AID 588692;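 active means mean luciferase reporter signal, scaled so untreated is 0 and the glycosylation-blocking control 100, at or above a set limit in every replicate; inconclusive means mean reaches the limit but not every replicate does; inactive means mean below the limit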;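 further: luciferase carries N-glycosylation sites so blocking glycosylation raises the light; 0% = median of neutral control wells and 100% = median of 100 nM tunicamycin wells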
Active calls of the source: *; i = inactive; ? = inconclusive; · = no result shown; + = active, no number. A selection: hits, their analogues and other compounds. The true share with any hit is near 1.6%.

SMILES | Vif imaging | RAD54 inh | ABCB6 inh MLPCN | Myeloid diff MLP | Glyco luc inh
COc1ccc(NC(=O)CN2C(=O)NC3(CCCC3)C2=O)c(OC)c1 | 16 | -1 | 99 | i | 1
O=c1c(/C=C(\O)c2ccc(F)cc2)nc2ccccc2n1-c1ccccc1 | 7 | · | i | + | -1
Oc1ccc(/C=N/Nc2ccnc3cc(Cl)ccc23)c(O)c1 | 0 | 5 | 114 | + | -2
O=S(=O)(N/N=C1/CC(c2ccccc2)Oc2ccccc21)c1ccccc1 (stereo unspecified) | -2 | · | 135 | + | -2
CN1CCCN(S(=O)(=O)c2ccccc2)c2nc3ccccc3nc21 | 9 | -13 | 116 | + | 1
CN1C(=O)c2cc(NC(=O)C3CC3)ccc2OC[C@@H]2O[C@@H](CC(=O)NCc3cccc(F)c3)CC[C@@H]21 | · | -1 | · | · | ·
CO[C@H]1CN(C)C(=O)c2cc(NC(=O)c3ccccc3)ccc2OC[C@@H](C)N(C(=O)C2CC2)C[C@H]1C | · | 0 | · | · | ·
Cc1nc(-c2ccc(F)cc2)c(CC(=O)N2CCN(S(=O)(=O)c3cccc([N+](=O)[O-])c3)CC2)s1 | 11 | -2 | 226 | + | 1
NC(=O)c1sc2nc(-c3ccccc3)ccc2c1N | 61* | -4 | 135 | + | 6
Cc1ccc(Cn2c(NCCc3ccccc3)nc3c2c(=O)n(C)c(=O)n3C)cc1 | 4 | -9 | 94 | + | -1
O=C(C[C@@H]1CC[C@@H](NC(=O)c2ccccc2)[C@H](CO)O1)NCc1ccc(Oc2ccccc2)cc1 | · | 6 | · | · | ·
COc1ccccc1NC(=O)N(C)C[C@@H]1OCc2ccccc2-c2c(n(C)c3ccccc23)C(=O)N([C@H](C)CO)C[C@H]1C | · | 4 | · | · | ·
COC(=O)c1cc(NC(=O)CCc2c(C)nc3ncnn3c2C)cc(C(=O)OC)c1 | 5 | -3 | 100 | + | -1
CN1C2=CC=CC=CC2=[N+](C)C12C=CC(=[N+]([O-])[O-])C=C2[N+](=O)[O-] (stereo unspecified) | -1 | · | 108 | i | -1
O=C(OCc1ccccc1)N1CCC2CC1c1cc(N3CCOCC3)ccc12 (stereo unspecified) | · | 9 | 97 | i | 2
CCn1c2ccccc2c2cc(NC(=O)COc3ccccc3OC)ccc21 | 1 | · | 93 | ? | 16
Cc1cccc(N2CCN(CC(=O)Nc3ccc(S(=O)(=O)N4CCOCC4)cc3)CC2)c1C | -23 | -2 | 88 | + | -2
CN(C)CC(=O)Nc1ccc2c(c1)[C@@H]1C[C@@H](CC(=O)NC3CCCC3)O[C@@H](CO)[C@@H]1O2 | · | 7 | · | · | ·
COc1cccc(OCc2cc(C(=O)NC3CCOCC3)no2)c1 | 2 | -4 | 94 | + | 3
Cc1cc(N2CCCC2)ccc1NC(=O)COc1ccccc1 | 9 | 0 | 215 | + | -2
Cn1nc(C(F)(F)F)c(/C=N/OC(=O)c2ccccc2Cl)c1SCc1ccccc1Cl | 5 | 0 | 94 | i | 58*
COc1cc2c(C#N)c(N3CCCC3)nc(N)c2c(N)n1 | 16 | -4 | 106 | i | 1
C[C@H]1CN([C@@H](C)CO)S(=O)(=O)c2ccc(/C=C/c3ccccc3)cc2O[C@H]1CN(C)C | · | 6 | · | · | ·
COc1c2ccc(C(=O)NCCCCc3ccccc3)cc2nn1C | -1 | -9 | 91 | + | 3
CC(O)CN(CC(C)O)c1ccc2c(c1)Cc1cc([N+](=O)[O-])ccc1-2 (stereo unspecified) | · | -9 | 181 | + | -3
SMILES | Vif imaging | RAD54 inh | ABCB6 inh MLPCN | Myeloid diff MLP | Glyco luc inh
C#CC[N+](C)(C)CC#Cc1ccccc1 | -4 | · | 102 | + | 6
COc1cc(NS(=O)(=O)c2ccc(C)cc2)c2c(c1N)C(=O)c1ccccc1C2=O | · | 10 | i | + | -4
O=C(C1CC1)N1C[C@@H]2[C@H](c3ccccc31)[C@H](CO)N2S(=O)(=O)c1ccccc1 | · | -2 | · | · | ·
COc1ccc(/C=c2\s/c(=C/C(=O)c3ccc(C)cc3)[nH]c2=O)c(OC)c1 | 97* | 2 | 128 | + | 2
O=C(NCCN1CCOCC1)c1ccc2c(c1)N(Cc1ccccc1F)C(=O)c1ccccc1S2 | -4 | 2 | 104 | + | -1
C[C@H](CO)N1C[C@H](C)[C@H](CN(C)S(=O)(=O)c2ccccc2)OCCCC[C@H](C)Oc2ccc(NC(=O)NC3CCCCC3)cc2C1=O | · | -6 | · | · | ·
C[C@H](NS(=O)(=O)c1c(Cl)cccc1Cl)C(=O)NNC(=O)COc1ccccc1F | 52* | 2 | 101 | i | 3
C[C@H]1CN([C@@H](C)CO)C(=O)c2cc(C#CCN(C)C)cnc2O[C@H]1CN(C)C(=O)CCN1CCCCC1 | · | -9 | · | · | ·
COc1ccc2c(c1OC)c(=O)n1c3ccc(OC(C)C(=O)NCCCN4CCOCC4)cc3c3ccnc2c31 (stereo unspecified) | -4 | 73* | 100 | i | 9
